This is part of a sample that, as a whole, favours compounds with a hit. Of some 83,000 tested, about 20% had one in any assay.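 Cell lines were cultured in 96-well plates, exposed to a single compound concentration, and assessed for percent growth 48 hours later.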 Calls of active or inactive are those of the source. Rule for the calls: active = growth percent below 10; inactive = the rest.
Each compound was assayed on T-47D breast (assay: NCI-60 one-dose screen, 48 h (100 = growth as untreated, 0 = no growth, -100 = all killed)). Conditions: 10 µM unless noted.

Compound	growth
COc1cccc(C2C3=C(COC3=O)N(CCO)c3cc4c(cc32)OCCO4)c1 (stereo not given)	65.3% (inactive)
CCN=c1sc2c(n1NC(=O)c1cc3ccc1CCc1ccc(cc1)CC3)C(=O)c1ccccc1C2=O	-19.8% (active)
COc1cccc(/C=C/C(=O)/C=C(/C=C/c2cccc(OC)c2OC)OB(F)F)c1OC	41.2% (inactive)
COc1ccc(Nc2nccc(Nc3ccc4[nH]ncc4c3)n2)cc1	-3.74% (active)
O=c1n(C2OC(CO)C(O)C2O)ccc2nccn12 (stereo not given)	118% (inactive)
C=CCn1c(SCC(=O)Nc2ccc(C(=O)/C=C/c3ccc(Cl)cc3)cc2)nnc1-c1ccc(Cl)c(Cl)c1	76.6% (inactive)
NCCNc1ccc([N+](=O)[O-])cc1	106% (inactive)
O=C1CC2C=CCN2C=C1NC(=O)c1ccccc1 (stereo not given)	99.8% (inactive)
O=C(/C=C/c1ccc(Cl)cc1)c1ccc(Nc2ccnc3cc(Cl)ccc23)cc1	96.4% (inactive)
COc1cccc(-c2nn(-c3ccccc3)cc2-c2ccnc(-c3cccnc3)c2)c1	76.9% (inactive)
Cc1nc2sc(C(=O)Nc3ccccc3)c(N)c2cc1C(O)c1ccccc1 (stereo not given)	54.6% (inactive)
COC(=O)c1c(C(=O)OC)c2ccc3c4ncccc4ccc3n2c1C(=O)c1ccc(C)cc1	54.4% (inactive)
CN1CCN(Cc2ccc(NC(=O)c3cncc(C#Cc4c(N)ncc5ccccc45)c3)cc2C(F)(F)F)CC1	-64.5% (active)
O=C(NCCN1CCOCC1)c1cncnc1Nc1ccc2c(ccn2Cc2ccccn2)c1	98.3% (inactive)
CCCCCCCCOC(=O)c1c(C)[nH]c(/C=C2\N=C(c3ccc[nH]3)C=C2OC)c1C	4.23% (active)
COc1ccc(Nc2nc(Nc3cc(C)[nH]n3)c3cc(OC)c(OC)cc3n2)cc1	-52.1% [20 µM] (active)
O=C1c2c(c3c4cccnc4[nH]c3c3ccc4ccccc4c23)C(=O)N1O	40.7% (inactive)
CCOC(=O)c1c2c(n3ccc(NC(=O)CCN4CCCC4)cc13)C(=O)c1ncccc1C2=O	-43.9% (active)
COC(=O)c1c(C)nc(C)c2c1C(=O)C(Br)=C(NCCN1CCOCC1)C2=O	114% (inactive)
CCN1C(=O)N(CC)C2C1NC(=S)N2/N=C/C=C/c1ccccc1 (stereo not given)	46.5% (inactive)

Compound	growth
COCCNC(=O)Cc1cc(-c2ccc(Cl)cc2)n(-c2ccccc2)c1C	56.3% (inactive)
Cc1nn(C)c2ncnc(Nc3ccccc3Br)c12	94.8% (inactive)
CCOC(=O)c1cnc2sc(-c3ccc(OC)cc3)nc2c1Cl	97.2% (inactive)
C=C(CNCCO)[C@@H]1CC[C@]2(CO)CC[C@]3(C)[C@H](CC[C@@H]4[C@@]5(C)CCC(NCCO)C(C)(C)[C@@H]5CC[C@]43C)[C@@H]12 (stereo not given in full)	84.4% (inactive)
O=C1c2c(c3c4cc(F)ccc4oc3c3[nH]c4ccccc4c23)C(=O)N1O	5.76% (active)
Cc1nn(-c2ccccc2)c(Oc2ccccc2)c1/C=N/NC(=O)Cn1c(=O)sc2ccccc21	14.7% (inactive)
O=S(=O)(Nc1ccc(Br)cc1)c1ccc(-c2cnc(C3CC3)o2)cc1	18.6% (inactive)
O=C1c2ccccc2C(=O)c2cc(Cn3c[n+](Cc4ccc5ccccc5c4)c4ccccc43)ccc21	41.2% (inactive)
Cc1cc2c(c(C)n1)CN(C(=O)Nc1nc(-c3cncs3)ccc1N)C2	90.5% (inactive)
CC(C)n1cc(C2=C(c3cccc4ccccc34)C(=O)NC2=O)c2cc(Br)ccc21	90% (inactive)
Oc1c(Cl)cc(Cl)c2ccc(CN3CCNCC3)nc12	43.6% (inactive)
CCN1CCN(c2cc(C(=O)Nc3cccc(Nc4ccc5c(OC)cccc5n4)c3)cc(C(F)(F)F)c2)CC1	11% (inactive)
C#CCOc1ccc(C2=NN(C)C3N=C(Cl)c4ncn(C)c4N23)cc1OCC#C (stereo not given)	77.4% (inactive)
CC(C)=CC(=O)C1C(=O)c2ccccc2C1=O	97.3% (inactive)
COc1cc(NC(=O)c2cncnc2Nc2ccc3c(ccn3Cc3cccc(F)c3)c2)cc(OC)c1	70.9% (inactive)
CCCC[N+]1(C)CCN=C1Cc1ccccc1 (stereo not given)	101% (inactive)
O=C(COc1ccc(/C=C2\Oc3ccccc3C2=O)cc1)Nc1nccs1	115% (inactive)
CN1CCN(Cc2ccc(NC(=O)c3cncc(C#Cc4c(N)ncc5cc(F)ccc45)c3)cc2C(F)(F)F)CC1	77% (inactive)
Nc1cc(-c2ccc(Cl)cc2)nn1-c1nc(-c2ccc(Br)cc2)cs1	98.2% (inactive)
O=c1c(Cc2ccc(F)cc2)cc(-c2ccccc2)nn1C/C(=N/O)c1ccccc1	11.8% (inactive)

Each compound was assayed on BT-549 breast in the same assay as above. Conditions: 10 µM unless noted.

Compound	growth
COc1cccc(C2C3=C(COC3=O)N(CCO)c3cc4c(cc32)OCCO4)c1 (stereo not given)	14.5% (inactive)
CCN=c1sc2c(n1NC(=O)c1cc3ccc1CCc1ccc(cc1)CC3)C(=O)c1ccccc1C2=O	-97.4% (active)
COc1cccc(/C=C/C(=O)/C=C(/C=C/c2cccc(OC)c2OC)OB(F)F)c1OC	48% (inactive)
COc1ccc(Nc2nccc(Nc3ccc4[nH]ncc4c3)n2)cc1	44.2% (inactive)
O=c1n(C2OC(CO)C(O)C2O)ccc2nccn12 (stereo not given)	121% (inactive)
C=CCn1c(SCC(=O)Nc2ccc(C(=O)/C=C/c3ccc(Cl)cc3)cc2)nnc1-c1ccc(Cl)c(Cl)c1	78% (inactive)
NCCNc1ccc([N+](=O)[O-])cc1	103% (inactive)
O=C1CC2C=CCN2C=C1NC(=O)c1ccccc1 (stereo not given)	103% (inactive)
O=C(/C=C/c1ccc(Cl)cc1)c1ccc(Nc2ccnc3cc(Cl)ccc23)cc1	145% (inactive)
COc1cccc(-c2nn(-c3ccccc3)cc2-c2ccnc(-c3cccnc3)c2)c1	98.5% (inactive)
Cc1nc2sc(C(=O)Nc3ccccc3)c(N)c2cc1C(O)c1ccccc1 (stereo not given)	67.9% (inactive)
COC(=O)c1c(C(=O)OC)c2ccc3c4ncccc4ccc3n2c1C(=O)c1ccc(C)cc1	88.1% (inactive)
CN1CCN(Cc2ccc(NC(=O)c3cncc(C#Cc4c(N)ncc5ccccc45)c3)cc2C(F)(F)F)CC1	14.6% (inactive)
O=C(NCCN1CCOCC1)c1cncnc1Nc1ccc2c(ccn2Cc2ccccn2)c1	102% (inactive)
CCCCCCCCOC(=O)c1c(C)[nH]c(/C=C2\N=C(c3ccc[nH]3)C=C2OC)c1C	10.4% (inactive)
COc1ccc(Nc2nc(Nc3cc(C)[nH]n3)c3cc(OC)c(OC)cc3n2)cc1	-87.5% [20 µM] (active)
O=C1c2c(c3c4cccnc4[nH]c3c3ccc4ccccc4c23)C(=O)N1O	45% (inactive)
CCOC(=O)c1c2c(n3ccc(NC(=O)CCN4CCCC4)cc13)C(=O)c1ncccc1C2=O	-73.8% (active)
COC(=O)c1c(C)nc(C)c2c1C(=O)C(Br)=C(NCCN1CCOCC1)C2=O	101% (inactive)
CCN1C(=O)N(CC)C2C1NC(=S)N2/N=C/C=C/c1ccccc1 (stereo not given)	-10.3% (active)

Compound	growth
COCCNC(=O)Cc1cc(-c2ccc(Cl)cc2)n(-c2ccccc2)c1C	83.5% (inactive)
Cc1nn(C)c2ncnc(Nc3ccccc3Br)c12	108% (inactive)
CCOC(=O)c1cnc2sc(-c3ccc(OC)cc3)nc2c1Cl	107% (inactive)
C=C(CNCCO)[C@@H]1CC[C@]2(CO)CC[C@]3(C)[C@H](CC[C@@H]4[C@@]5(C)CCC(NCCO)C(C)(C)[C@@H]5CC[C@]43C)[C@@H]12 (stereo not given in full)	78.9% (inactive)
O=C1c2c(c3c4cc(F)ccc4oc3c3[nH]c4ccccc4c23)C(=O)N1O	44.8% (inactive)
Cc1nn(-c2ccccc2)c(Oc2ccccc2)c1/C=N/NC(=O)Cn1c(=O)sc2ccccc21	25.6% (inactive)
O=S(=O)(Nc1ccc(Br)cc1)c1ccc(-c2cnc(C3CC3)o2)cc1	47.1% (inactive)
O=C1c2ccccc2C(=O)c2cc(Cn3c[n+](Cc4ccc5ccccc5c4)c4ccccc43)ccc21	47% (inactive)
Cc1cc2c(c(C)n1)CN(C(=O)Nc1nc(-c3cncs3)ccc1N)C2	105% (inactive)
CC(C)n1cc(C2=C(c3cccc4ccccc34)C(=O)NC2=O)c2cc(Br)ccc21	92.6% (inactive)
Oc1c(Cl)cc(Cl)c2ccc(CN3CCNCC3)nc12	82.2% (inactive)
CCN1CCN(c2cc(C(=O)Nc3cccc(Nc4ccc5c(OC)cccc5n4)c3)cc(C(F)(F)F)c2)CC1	69.6% (inactive)
C#CCOc1ccc(C2=NN(C)C3N=C(Cl)c4ncn(C)c4N23)cc1OCC#C (stereo not given)	99.6% (inactive)
CC(C)=CC(=O)C1C(=O)c2ccccc2C1=O	108% (inactive)
COc1cc(NC(=O)c2cncnc2Nc2ccc3c(ccn3Cc3cccc(F)c3)c2)cc(OC)c1	68.1% (inactive)
CCCC[N+]1(C)CCN=C1Cc1ccccc1 (stereo not given)	123% (inactive)
O=C(COc1ccc(/C=C2\Oc3ccccc3C2=O)cc1)Nc1nccs1	115% (inactive)
CN1CCN(Cc2ccc(NC(=O)c3cncc(C#Cc4c(N)ncc5cc(F)ccc45)c3)cc2C(F)(F)F)CC1	56.6% (inactive)
Nc1cc(-c2ccc(Cl)cc2)nn1-c1nc(-c2ccc(Br)cc2)cs1	100% (inactive)
O=c1c(Cc2ccc(F)cc2)cc(-c2ccccc2)nn1C/C(=N/O)c1ccccc1	48.4% (inactive)

Source: PubChem BioAssay (NCI)
